In PubChem BioAssay AID488840 (Broad Institute, 2010):
Among all 1,400 compounds or so, about 45 (3%) were called active.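 How the source made its calls: active means half-maximal dose of signal decrease from fit no higher than ten times the top valid tested dose; inconclusive means fit invalid, or curve flat with 30 to 70% inhibition; inactive means the rest.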 A selection follows. Entries with a potency or affinity are not part of this list.

target: Lysine-specific demethylase 4A (Homo sapiens) (UniProt O75164); assay: JMJD2A histone demethylase inhibitors, dose response, selectivity assay for GASC-1 inhibitor project, biochemical, DELFIA europium, cherry-picked samples (AID 488840); settings: GST-JMJD2A(1-420) H3K9me3 demethylation; series mostly up to 6 µM; activity change, negative = inhibition: at the top concentration;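 further: europium signal reports the dimethyl H3K9 product detected by antibody so inhibitors lower it; 0% = median of neutral control wells and -100% = median of positive control wells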
Sequence (O75164 whole entry, looked up): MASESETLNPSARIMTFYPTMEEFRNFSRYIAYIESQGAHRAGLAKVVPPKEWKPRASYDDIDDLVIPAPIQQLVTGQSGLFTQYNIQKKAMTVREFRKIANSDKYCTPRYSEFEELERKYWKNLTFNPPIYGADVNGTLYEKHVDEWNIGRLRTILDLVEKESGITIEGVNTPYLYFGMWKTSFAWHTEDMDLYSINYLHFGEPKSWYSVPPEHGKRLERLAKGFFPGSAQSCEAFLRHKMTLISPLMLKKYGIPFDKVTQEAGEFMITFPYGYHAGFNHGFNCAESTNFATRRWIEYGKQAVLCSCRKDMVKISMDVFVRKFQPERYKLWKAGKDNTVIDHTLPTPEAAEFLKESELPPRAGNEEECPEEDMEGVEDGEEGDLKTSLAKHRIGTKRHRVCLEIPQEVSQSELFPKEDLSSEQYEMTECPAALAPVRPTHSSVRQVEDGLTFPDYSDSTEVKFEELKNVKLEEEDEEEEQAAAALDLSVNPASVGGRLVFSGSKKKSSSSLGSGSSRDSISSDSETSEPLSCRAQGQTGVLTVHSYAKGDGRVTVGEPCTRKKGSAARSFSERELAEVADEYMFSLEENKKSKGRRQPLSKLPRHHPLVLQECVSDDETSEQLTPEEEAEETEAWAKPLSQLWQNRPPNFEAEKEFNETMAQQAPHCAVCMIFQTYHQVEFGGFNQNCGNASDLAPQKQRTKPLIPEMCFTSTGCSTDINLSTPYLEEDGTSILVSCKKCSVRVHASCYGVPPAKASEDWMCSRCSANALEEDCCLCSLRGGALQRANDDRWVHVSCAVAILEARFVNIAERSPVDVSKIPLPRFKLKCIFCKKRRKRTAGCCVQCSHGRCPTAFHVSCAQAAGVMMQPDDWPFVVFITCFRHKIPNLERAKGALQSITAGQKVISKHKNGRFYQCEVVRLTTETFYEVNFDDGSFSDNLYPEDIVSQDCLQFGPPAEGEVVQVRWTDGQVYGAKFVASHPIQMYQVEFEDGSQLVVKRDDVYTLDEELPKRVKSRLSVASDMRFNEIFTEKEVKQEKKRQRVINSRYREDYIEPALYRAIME

Compound	activity change, negative = inhibition
CC1=NN(C(=O)Cc2ccccc2)C(O)(c2cccnc2)C1 (configuration not stated)	2.71% (inactive)
C#CCOCCOCCOCCNc1nc(N2CCN(C(=O)[C@H](CCCCN)n3cc(CN)nn3)CC2)nc(N2CCN(C(=O)[C@H](CCC(=O)O)n3cc([C@@H](N)CCSC)nn3)CC2)n1	1.72% (inactive)
CCN(CC)C(=O)[C@H]1CC(CC(=O)NC/C=C(\C)CCC=C(C)C)C(=O)N2CCc3c([nH]c4ccccc34)[C@]12C (some centres not stated)	7.5% (inactive)
Cc1ccc(/C(N)=N/OC(=O)CCC2CCCCC2)cc1	0.447% (inactive)
O=c1cc(N2CCc3ccccc32)[nH]c(=O)n1-c1ccccc1	4.98% (inactive)
CCc1ncc(C)[nH]1	-14.1% (inactive)
Cc1noc(C)c1COc1ccc(C(=O)NCC2CCCO2)cc1 (configuration not stated)	-4.92% (inactive)
O=c1cc(-c2ccc(O)c(O)c2)oc2c(C3O[C@H](CO)[C@@H](O)[C@H](O)[C@H]3O)c(O)cc(O)c12 (some centres not stated)	-24% (inactive)
CCC(C)NC(=S)N1CCN(C)CC1 (configuration not stated)	1.71% (inactive)
COc1cccc(NC(=O)N2CCN(c3cccc(C)c3)C(C)C2)c1 (configuration not stated)	0.171% (inactive)
COC(=O)[C@]1(Cc2ccccc2)N[C@H](CN(C)C(=O)Nc2ccccc2)[C@@H]2C(=O)N(C)C(=O)[C@@H]21	6.68% (inactive)
O=C(NCc1nnc(SCC(=O)N2CCCC2)o1)c1ccccc1F	-1.83% (inactive)
CCC(=O)Nc1ccccc1Nc1cc(C#N)c(C#N)cc1[N+](=O)[O-]	-1.89% (inactive)
O=[N+]([O-])c1ccccc1N/N=C\c1ccccc1Cl	-1.83% (inactive)
Cc1ccc(Nc2nnc(SCC(=O)N(C)C3CCS(=O)(=O)C3)s2)cc1 (configuration not stated)	3.34% (inactive)
CCO[C@@H]1OC(C(=O)NC2CC2)=C[C@H](c2c[nH]c3ccccc23)[C@H]1CCCO	-1.12% (inactive)
O=C(NCCCn1ccnc1)c1cc2c(ccc3ccccc32)o1	4.32% (inactive)
Cc1occc1-c1nnc(SCC(=O)c2cc3ccccc3oc2=O)o1	2.21% (inactive)
COc1ccccc1NC(=O)COC(=O)/C=C/c1cccs1	4.06% (inactive)
COc1ccccc1NC(=O)c1cccs1	-1.95% (inactive)
Cc1ccc(C(=O)NCCCCNC(=O)c2ccc(C)o2)o1	-5.72% (inactive)

Compound	activity change, negative = inhibition
COC(=O)C1=C(C)OC(N)=C(C#N)C1c1cc2cccc(C)c2nc1Cl (configuration not stated)	3.92% (inactive)
CC(C)=CC(=O)O[C@@H]1Cc2c(ccc3ccc(=O)oc23)OC1(C)C	-0.336% (inactive)
c1ccc2c(c1)ccc1nnc(-c3ccc4c(c3)OCO4)n12	3.37% (inactive)
CS(=O)(=O)N(CC(=O)N1CCCCCC1)c1ccccc1	-5.65% (inactive)
C[C@H](CO)N1C[C@H](C)[C@@H](CN(C)Cc2ccncc2)Oc2c(NC(=O)Cc3ccccc3)cccc2C1=O	5.08% (inactive)
O=C(Nc1cccnc1)c1ccc2c(c1)C(=O)N(Cc1cccnc1)C2=O	-1.63% (inactive)
CCOC(=O)CSc1nc2sc(C)c(C)c2c(=O)[nH]1	-5.03% (inactive)
Cn1c(=O)c(-c2ccccc2)nn2c3ccccc3nc12	-0.768% (inactive)
Cc1ccc(Nc2c(-c3ccccn3)nc3cc(C)ccn23)cc1	-3.14% (inactive)
c1ccc(-c2nc(-c3ccco3)cs2)nc1	1.76% (inactive)
Clc1ccccc1Cn1nnc2c(NCCN3CCOCC3)ncnc21	-12% (inactive)
Cc1ccc(NC(=O)c2cccc3c2C(=O)N(C2CCCCC2)C3)c(C)c1	-3.71% (inactive)
Cc1ccc(S(=O)(=O)Nc2ccc3c(c2)C(=O)N([C@H](C)CO)C[C@H](C)[C@@H](CN(C)Cc2ccc(-c4ccccc4)cc2)O3)cc1	20.7% (inactive)
Cc1nn(C)c(N)c1C(O)(c1nccn1C)C(F)(F)F (configuration not stated)	7.95% (inactive)
O=C(NCC(c1ccco1)N1CCCCC1)c1ccc(OCc2ccccc2)cc1 (configuration not stated)	-0.883% (inactive)
CCOC(=O)Cc1csc(NC(=O)COc2cccc(C)c2)n1	-2.61% (inactive)
Cc1ccccc1-n1nc(C)c2cc(C(=O)N3CCN(S(=O)(=O)c4ccc(F)cc4)CC3)sc21	-3.6% (inactive)
Cc1cccc(-c2noc(CCC(=O)NC3CCCC3)n2)c1	-1.01% (inactive)
COc1ccc(CN2CCCCC2C)c(C)c1C (configuration not stated)	2.39% (inactive)
CC(C)CCN(C(=O)C1=COCCO1)c1c(N)n(Cc2ccccc2)c(=O)[nH]c1=O	-0.136% (inactive)
Cn1c(=O)[nH]c(=O)c2c1nc(NCCCO)n2Cc1ccc(F)cc1	1.84% (inactive)

Compound	activity change, negative = inhibition
COC(=O)COc1ccc(Oc2cc(C)nc(SC)n2)nn1	-1.19% (inactive)
Cc1ccc2c(c1)N(CC(=O)NCC1CCCO1)C(=O)C(C(C)C)O2 (configuration not stated)	5% (inactive)
C=CCn1c(N)c(-c2nc3ccccc3n2C)sc1=S	3.81% (inactive)
COc1ccc(C(=O)N2CCCC(c3nc(-c4ccc(OC)c(OC)c4)no3)C2)c(OC)c1 (configuration not stated)	-2.52% (inactive)
O=C(Nc1cc(S(=O)(=O)N2CCOCC2)ccc1N1CCCC1)c1ccc(F)cc1	3.87% (inactive)
O=C(NCCCN1CCOCC1)c1cccc(S(=O)(=O)N2CCc3ccccc3C2)c1	0.16% (inactive)
O=C(COC(=O)c1cccc(S(=O)(=O)NCc2ccccc2)c1)Nc1ccccc1OC(F)F	0.665% (inactive)
c1coc(CSCc2cn3cccnc3n2)c1	5.39% (inactive)
COC(=O)[C@]1(C)N[C@H](CN(C)C(=O)Nc2ccc(F)cc2)[C@@H]2C(=O)N(C)C(=O)[C@@H]21	-4.71% (inactive)
Cc1cccc(NC(=O)C2CCCN(S(=O)(=O)c3c(C)nn(C)c3C)C2)n1 (configuration not stated)	-2.26% (inactive)
CN(C(=O)c1ccc(Cl)c([N+](=O)[O-])c1)C1(C)CCS(=O)(=O)C1 (configuration not stated)	1.09% (inactive)
O=C1NC(=S)N/C1=C/c1cc2c(cc1[N+](=O)[O-])OCO2	3.33% (inactive)
N#CC1(NC(=O)Cn2ncc(Cl)c(Cl)c2=O)CCCCC1	0.808% (inactive)
CCOC(=O)C1=C(C)N(C)C(C)=C(C(=O)OCC)C1c1cccnc1	13.7% (inactive)
COc1cccc(CNC(=O)c2cc3c(cc2Cl)N2CCCCCC2=NS3(=O)=O)c1	-0.22% (inactive)
C#CCOCCOCCOCCNc1nc(N2CCN(C(=O)CCCCCCCCCCNC(=O)[C@H]([C@@H](C)CC)n3cc(CCCCN=C(N)N)nn3)CC2)nc(N2CCN(C(=O)CCCCCCCCCCNC(=O)[C@H](CCCCN)n3cc(C)nn3)CC2)n1	4.37% (inactive)
C#CCOCCOCCOCCNc1nc(N2CCN(C(=O)CCCCCCCCCCNC(=O)[C@H](CCCCN)n3cc(CCO)nn3)CC2)nc(N2CCN(C(=O)CCCCCCCCCCNC(=O)[C@H](CCCCN)n3cc(C[C@@H](C)CC)nn3)CC2)n1	21.3% (inactive)
O=C1C=C(NCc2ccc3c(c2)OCO3)CC(c2ccccc2)C1 (configuration not stated)	8.95% (inactive)
Cc1cc(C(F)(F)F)nn1C(=O)c1cccnc1Cl	-3.32% (inactive)
O=C(NCCCNCCCNC(=O)c1ccc(/C=N/O)nc1)c1ccc(/C=N/O)nc1	14% (inactive)
